# In PubChem BioAssay:
# Calls of active or inactive are those of the source. Unless noted, how the calls were made is not given here.
# Legend:
# [1] = A549 cell viability effects, profiling panel, calcein-AM fluorescence, 48 h, basal (AID 1162); conditions: higher = more signal; further: test concentration not given here
# [2] = adipocyte viability effects, profiling panel, cell-based, 3T3-L1 adipocytes, calcein-AM fluorescence, 48 h, basal (AID 1163); conditions: 3T3-L1 adipocytes viability, higher = more signal; further: test concentration not given here
# [3] = HepG2 cell viability effects, profiling panel, calcein-AM fluorescence, 48 h, basal (AID 1164); conditions: higher = more signal; further: test concentration not given here
# [4] = MM1S cell viability effects, profiling panel, calcein-AM fluorescence, 48 h, basal (AID 1165); conditions: higher = more signal;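 further: viability of MM1S multiple myeloma cells under basal unstimulated conditions; test concentration not given here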
# [5] = basal RPMI8226 viability, no added stimulus, profiling panel, cell-based, calcein-AM fluorescence, 48 h, PK04 Diversity Set (AID 1166); conditions: RPMI8226 myeloma viability, higher = more signal;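 further: cells grown under basal conditions without added stimulus; test concentration not given here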
# [6] = basal HepG2 mitochondrial membrane potential changes, profiling panel, cell-based, JC-1 fluorescence, 24 h, 100 nL compound (AID 1167); conditions: higher = more signal; further: test concentration not given here
# [7] = basal 3T3-L1 adipocyte mitochondrial potential changes, profiling panel, cell-based, JC-1 fluorescence, 3T3-L1 adipocytes, 24 h, 100 nL compound (AID 1168); conditions: JC-1 mitochondrial fluorescence, higher = more signal, called active from +8 up or from −8 down; further: test concentration not given here
# [8] = basal RPMI8226 mitochondrial membrane potential changes, profiling panel, cell-based, JC-1 fluorescence, 24 h, 100 nL compound (AID 1169); conditions: RPMI8226 myeloma, JC-1 mitochondrial potential fluorescence, higher = more signal; further: test concentration not given here
# [9] = basal MM1S mitochondrial membrane potential changes, profiling panel, cell-based, JC-1 fluorescence, 24 h, 100 nL compound (AID 1170); conditions: higher = more signal; further: test concentration not given here
# [10] = A549 lung cancer cell viability effects, profiling panel, resazurin fluorescence, 24 h, PK04 Diversity Set (AID 1171); conditions: higher = more signal, called active from +8 up or from −8 down; further: test concentration not given here
# [11] = HepG2 liver cancer cell viability effects, profiling panel, resazurin fluorescence, 24 h, PK04 Diversity Set (AID 1172); conditions: higher = more signal; further: test concentration not given here
# [12] = basal S. cerevisiae growth modulation, no modifier, primary screen, OD600, strain BY4716, 24 h, basal condition (AID 1173); conditions: OD600, 24 h, higher = more signal, called active from +8 up or from −8 down
# [13] = MM1S myeloma cell viability, profiling panel, resazurin fluorescence, basal, 24 h, PK04 Diversity Set (AID 1174); conditions: higher = more signal, called active from +8 up or from −8 down;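 further: MM1S multiple myeloma cell line; test concentration not given here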
# [14] = molecular target: Dihydroorotate dehydrogenase (quinone), mitochondrial (Plasmodium falciparum (isolate 3D7)) (UniProt Q08210); assay: PfDHODH enzyme inhibitors, primary screen, biochemical, C-terminal His tag, absorbance 600 nm (AID 1175); conditions: DCIP absorbance 600 nm, higher = more signal, called active from +8 up or from −8 down;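 further: recombinant parasite enzyme with a five histidine tag at its C terminus; test concentration not given here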
# Dihydroorotate dehydrogenase (quinone), mitochondrial (Plasmodium falciparum (isolate 3D7)), sequence (Q08210 whole entry, looked up): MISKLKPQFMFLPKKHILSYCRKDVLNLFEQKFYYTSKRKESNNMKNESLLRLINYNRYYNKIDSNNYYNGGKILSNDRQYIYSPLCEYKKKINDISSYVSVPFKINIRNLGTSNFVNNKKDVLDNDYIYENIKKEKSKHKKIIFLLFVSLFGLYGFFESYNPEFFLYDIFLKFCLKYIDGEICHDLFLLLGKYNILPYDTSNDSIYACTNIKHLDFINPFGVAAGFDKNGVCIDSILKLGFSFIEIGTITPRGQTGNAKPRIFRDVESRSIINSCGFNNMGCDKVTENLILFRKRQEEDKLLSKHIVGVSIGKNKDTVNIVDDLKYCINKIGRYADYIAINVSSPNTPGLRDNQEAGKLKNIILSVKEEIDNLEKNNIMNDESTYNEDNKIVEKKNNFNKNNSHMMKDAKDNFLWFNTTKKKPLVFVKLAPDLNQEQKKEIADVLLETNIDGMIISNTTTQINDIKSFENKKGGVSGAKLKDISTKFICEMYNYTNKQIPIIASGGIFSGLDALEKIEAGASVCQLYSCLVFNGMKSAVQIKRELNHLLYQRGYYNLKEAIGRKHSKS
# [15] = P. aeruginosa biofilm formation inhibitors, primary screen, strain PAO1, LB-PBS medium, absorbance 600 nm (AID 1176); further: test concentration not given here; conditions: P. aeruginosa PAO1 growth/biofilm, A600, 12 h; higher = more signal
# [16] = S. cerevisiae RM11-1a growth modifiers, primary screen, strain RM11-1a, OD600, basal, 24 h (AID 1177); conditions: OD600, 24 h, higher = more signal, called active from +8 up or from −8 down;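 further: cultures grown under basal conditions with no added stressor; test concentration not given here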
# [17] = E. coli acrAB mutant growth effects, primary screen, E. coli filamentation inducers, strain DRC39, OD650, 24 h (AID 1178); conditions: higher = more signal, called active from +8 up or from −8 down;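 further: growth measured as culture turbidity by optical density at 650 nm; test concentration not given here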
# [18] = E. coli acrAB mutant growth effects, primary screen, E. coli filamentation inducers, strain DRC39, OD650, 48 h (AID 1179);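 further: screen aims at cell division blockers that make cells filament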; conditions: E. coli DRC39 delta-acrAB growth, higher = more signal, called active from +8 up or from −8 down
# [19] = RPMI8226 myeloma cell viability, profiling panel, resazurin fluorescence, basal, 24 h, PK04 Diversity Set (AID 1180); conditions: higher = more signal;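 further: RPMI8826 multiple myeloma cell line at 5000 cells per well; test concentration not given here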
# [20] = molecular target: E3 ubiquitin-protein ligase XIAP (Homo sapiens) (UniProt P98170); assay: XIAP binders, primary screen, biophysical, small-molecule microarray, fluorescence 635 nm (AID 1181); conditions: small-molecule microarray binding, higher = more signal;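 further: score merges 667 nm emission and signal to noise over triplicate slides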
# E3 ubiquitin-protein ligase XIAP (Homo sapiens), sequence (P98170 whole entry, looked up): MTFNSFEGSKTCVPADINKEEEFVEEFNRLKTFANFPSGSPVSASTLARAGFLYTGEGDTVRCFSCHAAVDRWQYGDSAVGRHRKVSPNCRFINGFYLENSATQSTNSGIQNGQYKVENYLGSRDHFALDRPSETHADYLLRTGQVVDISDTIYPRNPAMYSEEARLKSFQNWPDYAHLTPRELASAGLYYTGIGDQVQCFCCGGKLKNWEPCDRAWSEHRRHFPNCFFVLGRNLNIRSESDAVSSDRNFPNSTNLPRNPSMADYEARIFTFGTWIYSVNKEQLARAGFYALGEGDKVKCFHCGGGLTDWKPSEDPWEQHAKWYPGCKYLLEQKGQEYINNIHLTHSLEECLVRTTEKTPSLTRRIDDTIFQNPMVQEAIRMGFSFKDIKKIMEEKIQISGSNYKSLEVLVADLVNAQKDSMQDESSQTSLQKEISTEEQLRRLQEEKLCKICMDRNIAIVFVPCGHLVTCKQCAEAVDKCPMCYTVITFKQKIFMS
SMILES,z-score [1],z-score [2],z-score [3],z-score [4],z-score [5],z-score [6],z-score [7],z-score [8],z-score [9],z-score [10],z-score [11],z-score [12],z-score [13],composite z-score [14],z-score [15],z-score [16],z-score [17],z-score [18],z-score [19],composite z-score [20]
Cc1c(NC(=O)CC#N)c(=O)n(-c2ccccc2)n1C,1.62,0.317,0.954,0.0823,0.106,1.42,0.166 (inactive),-0.128,-0.63,0.234 (inactive),1.02,-0.267 (inactive),1.07 (inactive),-0.544 (inactive),0.531 (inactive),-1.25 (inactive),1.37 (inactive),1.47 (inactive),0.526,0.0345
C#CCN(C(/C=C/c1ccccc1)CO)C(C(=O)O)c1ccccc1 (stereo not given),-0.341,1.45,-0.996,-0.659,-1.23,0.277,1.08 (inactive),-0.782,0.0117,-0.668 (inactive),-0.589,-2.64 (inactive),0.274 (inactive),-3.17 (inactive),-0.565 (inactive),-0.643 (inactive),1.6 (inactive),-0.198 (inactive),-0.0777,-0.175
COc1ccc([Si](C)(C)[C@@H]2[C@@H](CCn3cc([C@H](O)c4ccccc4)nn3)O[C@]3(C(=O)N(Cc4cccc(N5CCOC5=O)c4)c4ccccc43)[C@H]2C)cc1,1.6,-0.392,1.31,-2.15,0.274,1.84,2.73 (inactive),-0.671,-0.0958,0.181 (inactive),0.194,-0.611 (inactive),-2.91 (inactive),0.539 (inactive),1.35 (inactive),1.98 (inactive),1.44 (inactive),1.45 (inactive),-0.424,-0.102
COCCCNC(=O)[C@@]1(C)c2ccccc2C(=O)N(Cc2cc(C(F)(F)F)cc(C(F)(F)F)c2)[C@H]1c1ccc(CO)cc1,-0.0997,-0.872,0.771,0.384,-0.509,1.59,1.01 (inactive),0.222,-0.668,0.545 (inactive),-0.063,-0.0384 (inactive),0.186 (inactive),1.03 (inactive),0.127 (inactive),0.429 (inactive),0.534 (inactive),1.3 (inactive),0.394,-0.204
CC(C)c1ccc(NN2C(C(O)c3cccc(O)c3)C=CC3C(=O)N(c4ccccc4)C(=O)C32)cc1 (stereo not given),-1.09,-0.35,-0.753,-0.26,-0.237,-1.85,-0.948 (inactive),-0.554,-0.749,0.403 (inactive),-0.546,-0.914 (inactive),-0.501 (inactive),0.523 (inactive),0.186 (inactive),1.63 (inactive),-0.0564 (inactive),-0.063 (inactive),-0.111,0.42
CO[C@H]1O[C@H](CO)[C@@H](OC(=O)Nc2ccc(Oc3ccccc3)cc2)[C@H](OC(=O)Nc2ccccc2)[C@H]1OC(=O)Nc1ccccc1,-1.63,0.547,-3.37,-2.24,-3.61,-0.684,1.2 (inactive),-1.31,-0.427,-3.41 (inactive),-2.18,-0.494 (inactive),-2.36 (inactive),-0.996 (inactive),1.97 (inactive),2.67 (inactive),1.57 (inactive),0.561 (inactive),-2.48,0.0668
C=C[C@@H](COC(C)=O)N(Cc1ccccc1[N+](=O)[O-])S(=O)(=O)c1ccc(Br)cc1,1.8,0.425,-0.491,-0.531,0.0618,-0.464,-0.34 (inactive),-0.872,-0.189,-1.61 (inactive),-0.798,-2.24 (inactive),-0.504 (inactive),-2.79 (inactive),-0.0963 (inactive),-2.34 (inactive),1.47 (inactive),0.911 (inactive),0.0192,0.183
O=C1OCC=C[C@H]2OC34C=CCN(c5ccc6ccccc6c5)C(=O)[C@H]3N(CCCO)C(=O)[C@@H]4[C@@H]12 (stereo not given in full),0.501,1.79,0.0068,-0.608,-0.691,-0.448,-0.517 (inactive),0.0183,-0.46,-1.09 (inactive),-0.364,-0.82 (inactive),-0.712 (inactive),-0.959 (inactive),-0.385 (inactive),-0.13 (inactive),-0.265 (inactive),-0.641 (inactive),-2.41,-0.181
